TDP-43 tox inh: TDP-43 toxicity inhibition in yeast. Potency, µM (highest dose often 46.1 µM), hits mostly activators. yeast TDP-43 toxicity rescue, BacTiter-Glo growth, 24 h. hit rate 0.45% among 45,000; active = well fitted activation curve with a large enough effect; also: nearly all actives have a fitted effect of over 55% in size
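TDP-43-expressing yeast, pregrown in raffinose, seeded at OD600 0.02 in galactose medium with compound for 24 hr at 30 deg C. Growth read by BacTiter-Glo luminescence, so rescue of toxicity appears as activation.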
Of the large screens only hits and unclear results are named; the others gave an inactive call. Many of the other results were omitted from the sample, so hits are more common in it than they were.

CCOC(=O)C1CCN(C(=O)CNC(=O)c2nn(-c3ccc(OC)c(OC)c3)c(=O)c3ccccc23)CC1	none
O=C1CC(N2CCN(c3cccc(C(F)(F)F)c3)CC2)C(=O)N1c1ccccc1F (stereo unspecified)	TDP-43 tox inh 15.8µM
CC(C)CC1Nc2ccc(C(=O)NCc3ccc4c(c3)OCO4)cc2NC1=O (stereo unspecified)	none
CN(Cc1ccc(F)cc1)C(=O)COc1ccccc1-c1ccccc1	TDP-43 tox inh 25.1µM
COC(=O)C1C(c2ccc(OC)cc2)NC(=O)NC1(O)C(F)(F)Cl (stereo unspecified)	none
CCOC(=O)c1c(CC(C)C)csc1NC=O	TDP-43 tox inh 15.8µM
COc1ccc(-c2onc(C)c2-c2ccc(C(=O)OC(C)C)o2)c(O)c1	TDP-43 tox inh 16µM
CCn1c(SCC(=O)N/N=C/c2ccccc2OCC(=O)O)nnc1-c1ccc(OC)cc1	none
CCN(CC)c1ccc(/C=C/C(=O)c2ccc(Br)cc2)cc1	none
CC1(C(=O)NS(=O)(=O)c2ccc(C#N)cc2)CCN1C(=O)CCC1CCCC1 (stereo unspecified)	none
COc1cc(NC(=O)Cn2cnc3sc(C)c(S(=O)(=O)N4CCOCC4)c3c2=O)cc(OC)c1OC	none
Cc1csc(NC(=O)c2ccc(COc3ccccc3)o2)n1	TDP-43 tox inh 17.8µM
COc1ccc(Cl)cc1S(=O)(=O)N1CCCC(C(=O)N2CCOCC2)C1 (stereo unspecified)	none
Cc1ccc(NC(=O)COC(=O)/C=C/c2cccc(Cl)c2)cc1S(=O)(=O)N1CCOCC1	none
O=C(CS(=O)(=O)c1ccccc1)Nc1nnc(C(F)(F)F)s1	none
CCOC(=O)C1(Cc2cccc(OC)c2)CCN(Cc2cc(OC)ccc2OC)CC1	none
O=C(Cc1ccccc1F)NNC(=O)c1cccs1	none
O=C(CSc1ncccn1)Nc1ccc2c(c1)OCO2	none
Cc1ccc(C(=O)/C=C/NCc2ccc(F)cc2)cc1	none
CCCN(CCC)C(=O)CSc1nc2ccccc2c(=O)n1Cc1ccco1	none
C/C(=N\Nc1ccc(C(=O)O)cc1)c1ccc2c(c1)Nc1ccccc1S2	TDP-43 tox inh 11µM
COc1ccc(CNC(=O)c2ccc(-c3ccc(F)c(F)c3)c3ccoc23)cc1OC	none
CCc1nnc(NC(=O)c2nc(S(=O)(=O)Cc3cccc(C)c3)ncc2Cl)s1	none
CC(=O)c1c(C)[nH]c(C(=O)CSc2nnc(-c3ccco3)o2)c1C	none
Cc1cc(NC(=O)c2ccc(Cl)cc2Cl)n(CCC#N)n1	none
O=C(O)c1ccccc1C(=O)Nc1ccc(S(=O)(=O)N2CCCC2)cc1	none
Cc1ccc(CSc2nnc(-c3ccco3)o2)cc1	TDP-43 tox inh 13µM
C(=N\n1cnnc1)/c1ccc(-c2ccccc2)cc1	TDP-43 tox inh 11µM
Cn1nccc1-c1coc2c(C(=O)NCC3CCOCC3)cccc12	none
O=C1CC(N2CCSCC2)C(=O)N1c1ccccc1 (stereo unspecified)	none
C/C(=N\Nc1cccc(C(=O)O)c1)c1ccc(Cl)s1	none
O=C(C1CCN(Cc2ccccc2)CC1)N1CCN(C/C=C/c2ccccc2)CC1	none
COc1ccc(F)cc1-c1cc(NC(C)=O)c2ncc(-c3cc(OC)c(OC)c(OC)c3)n2c1	none
CCn1cc(CNCc2cn[nH]c2-c2cc3ccccc3o2)cn1	none
CN1CCN(c2ncnc3c2ncn3[C@H]2CN(Cc3cccs3)C[C@@H](CO)O2)CC1	none
CC1=C(C(=O)NC(C)CCc2ccccc2)C2(CCC(C)CC2)OC1=O (stereo unspecified)	none
COc1ccc2[nH]c(=O)c(CNc3ccc(C)cc3C)cc2c1	none
Nc1c(O)ccc2c1C(=O)c1ccccc1C2=O	none
COc1ccc2cc(S(=O)(=O)N3CCCC(C)C3)ccc2c1 (stereo unspecified)	none
COc1cc2c(cc1OC)CN(C(=O)Nc1ccccc1)CC2	none
CC(Nc1cc(N2CCN(S(=O)(=O)N(C)C)CC2)ccc1[N+](=O)[O-])c1ccccc1 (stereo unspecified)	none
O=C(NNC(=S)NC(=O)c1cccc([N+](=O)[O-])c1)c1ccc(Br)cc1	none
O=C(NCc1cccc(Cl)c1)c1ccc(-c2ccc(F)c(F)c2)c2ccoc12	none
Cc1cc(NCc2ccccn2)n2ncc(-c3ccccc3)c2n1	TDP-43 tox inh 8.91µM
CC1=C(C(=O)OC2CCCCC2)C(c2ccc(C)o2)C2=C(CCCC2=O)N1 (stereo unspecified)	none
O=C(c1ccc(Cl)c(S(=O)(=O)N2CCCC2)c1)N1CCN(c2ccccc2F)CC1	none
O=C1NC(=S)S/C1=C\c1cc2ccccc2nc1N1CCCCC1	TDP-43 tox inh 6.31µM
CCOc1ccc(NC(=O)C2=C(C)C(=O)OC23CCC(C)CC3)cc1 (stereo unspecified)	TDP-43 tox inh 12.6µM
CCOc1ccccc1NC(=O)c1ccccc1-c1ccccc1	none
O=C1COCCOCCOCCOCC(=O)NCCN1	none
COc1ccc(NS(=O)(=O)c2cc(NC(=O)COc3ccccc3)ccc2N2CCOCC2)cc1	none
Cc1ccc(/C=C/C(=O)c2ccc(O)cc2)cc1	TDP-43 tox inh 16µM
CC(C)Cc1csc(NC(=O)c2ccc(F)cc2)c1C(=O)O	none
O=[N+]([O-])c1cccc(/C=N/n2cnnc2)c1	none
CCn1c(=O)c2c3c(sc2n2c(SCc4ccc(F)cc4)nnc12)CCCC3	none
CC(C1CC2CCC1C2)n1c(-c2cccs2)n[nH]c1=S (stereo unspecified)	TDP-43 tox inh 14µM
C/C(=N\Nc1ccc(Cl)c(C(=O)O)c1)c1cccc2ccccc12	none
COc1ccc(C)cc1NC(=O)C(Sc1nnc(-c2cccs2)o1)c1ccccc1 (stereo unspecified)	none
COc1ccc(NC(=O)Cc2ccsc2)c(OC)c1	none
Cc1cc(NC(=O)c2ccc(COc3ccccc3Cl)o2)no1	none
O=C(O)c1ccccc1C(=O)Nc1ccc(Oc2ccc3ccccc3c2)cc1	TDP-43 tox inh 22µM
COc1ccc(S(=O)(=O)N2CCC(C(=O)NC(C)CCc3ccccc3)CC2)cc1 (stereo unspecified)	none
CN(Cc1ccc(F)cc1)C(=O)C(c1ccccc1)c1ccccc1	none
Cc1onc(-c2ccccc2Cl)c1C(=O)Nc1ccccc1C(N)=O	none
COc1ccc(-c2noc(-c3nnn(-c4ccc(C(C)C)cc4)c3C)n2)cc1OC	none
CN(C)CCCNc1cc(C(C)(C)C)nc2c(-c3ccccc3)cnn12	none
O=C(CNS(=O)(=O)N1CCOCC1)N/N=C/c1cccnc1	none
O=C(COC(=O)CNC(=O)c1ccccc1)NC1CCCCC1	none
Cc1oc(C(=O)O)cc1CSCc1ccoc1C(=O)O	none
O=C(c1c[nH]c(C(=O)N2CCN(c3ccccc3F)CC2)c1)c1cccc(Cl)c1Cl	TDP-43 tox inh 20µM
CNC(CC(=O)c1ccc([N+](=O)[O-])cc1)C(Cl)(Cl)Cl (stereo unspecified)	none
O=C1CC(N2CCN(c3ccccc3)CC2)C(=O)N1Cc1ccc(Cl)cc1 (stereo unspecified)	none
Cn1c(SCC(=O)Nc2ccccc2)nnc1C(F)(F)F	none
CCc1ccc(/C=N\n2cnnc2)cc1	none
O=C(C1CCCN(S(=O)(=O)c2ccc(Cl)cc2)C1)N1CCCC1 (stereo unspecified)	none
COc1ccc(OC)c(CCNC(=O)C2=C(C)C(=O)OC23CCC(C)CC3)c1 (stereo unspecified)	none
CCC(=O)N1CCc2cc(Br)cc(S(=O)(=O)N3CCC(C(=O)NC(C)C)CC3)c21	none
Cc1csc(NC(=S)NC(=O)c2ccccc2)n1	none
CC(C)(C)c1n[nH]c(=S)n(/N=C/c2cccs2)c1=O	none
Cc1nc2ccc(NC(=O)c3ccc(=O)[nH]c3)cc2s1	none
COC(=O)c1c(NC(=O)c2ccccc2OC)sc(C(=O)N2CCOCC2)c1C	none

Compound activity: PubChem BioAssay, National Center for Advancing Translational Sciences (NCATS)
